Inconclusive results are not listed. Calls of active or inactive are those of the source.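 The calls were made as follows, unless noted: active = viability loss from added drug above about 55%, and viability with drug at most 40%, in both replicates (limit read from the data, passing the limit was not always enough); inconclusive = both conditions met in only one replicate; inactive = neither replicate meets both conditions.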

Experiment [1] in a line: reducers of endogenous Her2 protein level, primary screen, SKBR3 breast tumor cells, AlphaScreen, ATP viability (AID 461;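 active = Her2 level under about 52% in both replicate screens, with viability over 70% of control, limit read from the data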;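 as to Her2 level: lower value means less Her2 protein in the cells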;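 as to viability: percent of carrier control wells set as 100% viability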). Conditions: 18-24 h, measured here: SKBR3 viability, ATP luminescence, at 10 µM. Background: Bead proximity is the source of the signal in Alpha formats.
In experiment [2] the target is Receptor tyrosine-protein kinase erbB-2 (Homo sapiens) (UniProt P04626). The description is as above. The note with it: 18-24 h, at 10 µM, stronger effect = lower value.
Experiment [3] in a line: SK-BR-3 cell growth inhibitors, pilot screen, 24 h, human (AID 572;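 active = viability at or below 10% of carrier control in both of two separate runs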;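 also: compound exposure lasted between 18 and 24 h rather than exactly 24 h; 100% = carrier-treated control wells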). The note with it: SK-BR-3 viability, CellTiter-Glo luminescence, at 10 µM, stronger effect = lower value.
Experiment [4] in a line: HUVEC growth inhibition – cell-based, human, primary screen (AID 575;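 active = viability at or below 30% in both replicate assays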;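 also: 100% = median of untreated cell wells with 0.1% DMSO on each plate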). Conditions: HUVEC proliferation, CellTiter-Glo luminescence, 72 h; at 10 µM; stronger effect = lower value. (In general: ATP-based viability assays read luminescence as a measure of living cells.)
Experiment [5] is described as follows: growth inhibitors of H69AR lung tumor, primary screen, human, duplicate replicates (AID 580;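 active = viability at or under a set limit in both replicates, limit being median viability minus 3 SD, cut at about 48% in these data, passing the limit was not always enough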;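 also: 100% = mean luminescence of untreated wells and 0% = no signal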). Conditions: H69AR lung tumor cells viability, ATP luminescence, 72 h; at 10 µM; stronger effect = lower value.
A short description of experiment [6]: reversal of MRP1-mediated doxorubicin resistance, pilot screen, H69AR cells, doxorubicin co-treatment (AID 601). Conditions: CellTiter-Glo, 72 h, at 10 µM; for differential viability (reversal): stronger effect = higher value.
Experiment [7] in a line: 384-well plate pilot, post-Golgi transport modulator project, inhibition of yeast transport mutant growth (AID 636; in the data active = inhibition above about 31%). Conditions: absorbance 615 nm, about 18 h, stronger effect = higher value.
Experiment [8] can be described thus: growth suppression of yeast trafficking mutant, preliminary HTS, modulators of trafficking downstream of Golgi apparatus project, 1536-format plate, OD 615 nm (AID 637; in the data active = inhibition above about 30%). The note with it: yeast transport mutant growth, absorbance 615 nm, 18 h; stronger effect = higher value.
Experiment [9] can be described thus: OD615 S. cerevisiae growth inhibition, permissive medium, pilot counter-assay, permissive growth control for S. cerevisiae lifespan shortening project (AID 705;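 active = growth inhibition above 25% in both replicates, a cutoff set 3 SD above the mean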). Conditions: OD615, 24 h, at 10 µM, stronger effect = higher value.
A short description of experiment [10]: Restrictive medium S. cerevisiae growth inhibition, OD615, pilot screen of yeast lifespan reduction project, restrictive growth control (AID 706;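 active = growth inhibition above a set limit, 3 SD over mean compound inhibition, in both replicates, cut at about 43% in these data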;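 also: modified DeaD lifespan yeast strain shifted to restrictive glucose medium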). The note with it: OD615, 48 h, at 10 µM, stronger effect = higher value.
Experiment [11] in a line: viability gain of MRP-1-high H69AR cells under doxorubicin, pilot screen, MRP-1 activator project, CellTiter-Glo, duplicate (AID 807;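 active = viability increase at or above a cutoff of the median across tested compounds plus 3 SD, cut at about 8.5% in these data, passing the limit was not always enough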;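 also: compound pretreatment 18-22 h then 72 h combined with doxorubicin; 0% = doxorubicin alone and 100% = vehicle without doxorubicin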). The note with it: H69AR viability with doxorubicin, CellTiter-Glo luminescence; at 10 µM; stronger effect = higher value.
Experiment [12] can be described thus: growth suppression of beta-catenin knockout HCT116, pilot screen, human colon tumor cells (AID 823;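 active = cell viability at or below a set limit in both duplicate runs, the limit being the all-compound median minus 4 SD, cut at about 23% in these data, passing the limit was not always enough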;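 also: 0% = wells killed by 20 µM Hyamine and 100% = untreated DMSO cell wells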). The note with it: CellTiter-Glo, 60 h, at 10 µM, stronger effect = lower value.
The nature of experiment [13]: growth suppression of PTEN-deleted HCT116, pilot screen, cell-based, HCT116 clonal line, CellTiter-Glo (AID 824;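 active = viability at or below 27.92% in each of two runs, the all-compound median minus 4 SD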;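 also: 0% = 20 µM Hyamine control and 100% = vehicle cell control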). Conditions: 60 h, at 10 µM, stronger effect = lower value.
The nature of experiment [14]: inhibitors of the yeast RAM network, pilot screen, dse1pr::URA3 reporter, 5-FOA selection (AID 869;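 active = inhibition over a set limit, the all-compound mean plus 3 SD, in both replicate runs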;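 also: 0% = DMSO wells with no growth and 100% = 10 µM 1-NA-PP1 with full growth; RAM network block rescues cells from 5-FOA so hits raise OD615 growth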). The note with it: S. cerevisiae dse1pr::URA3 5-FOA growth, OD615, 2 d; at 10 µM; stronger effect = higher value; strain carries analog-sensitive mutant Cbk1 kinase.
Experiment [15] can be described thus: RAM signaling pathway blockade in yeast – S. cerevisiae, Pdr1DBD-CYC8 efflux-inhibited sensitized strain, primary screen (AID 1298;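 active = RAM network inhibition above 8.4% in each of two replicates, 3 SD over the compound average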;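 also: 0% = DMSO untreated cells without growth and 100% = 10 µM 1-NA-PP1 full growth; higher means more yeast growth rescued from 5-FOA killing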). The note with it: S. cerevisiae cbk1-as DSE1-URA3 strain, 5-FOA growth OD615, 2 d; at 50 µM; stronger effect = higher value.
[16] abbreviates: H69AR cells + 2 uM doxorubicin, measured here: viability with 2 uM doxorubicin, stronger effect = lower value.
Where [17] appears, read: H69AR cells, compound alone cytotoxicity.

Chain of Receptor tyrosine-protein kinase erbB-2 (Homo sapiens) (P04626 whole entry, looked up): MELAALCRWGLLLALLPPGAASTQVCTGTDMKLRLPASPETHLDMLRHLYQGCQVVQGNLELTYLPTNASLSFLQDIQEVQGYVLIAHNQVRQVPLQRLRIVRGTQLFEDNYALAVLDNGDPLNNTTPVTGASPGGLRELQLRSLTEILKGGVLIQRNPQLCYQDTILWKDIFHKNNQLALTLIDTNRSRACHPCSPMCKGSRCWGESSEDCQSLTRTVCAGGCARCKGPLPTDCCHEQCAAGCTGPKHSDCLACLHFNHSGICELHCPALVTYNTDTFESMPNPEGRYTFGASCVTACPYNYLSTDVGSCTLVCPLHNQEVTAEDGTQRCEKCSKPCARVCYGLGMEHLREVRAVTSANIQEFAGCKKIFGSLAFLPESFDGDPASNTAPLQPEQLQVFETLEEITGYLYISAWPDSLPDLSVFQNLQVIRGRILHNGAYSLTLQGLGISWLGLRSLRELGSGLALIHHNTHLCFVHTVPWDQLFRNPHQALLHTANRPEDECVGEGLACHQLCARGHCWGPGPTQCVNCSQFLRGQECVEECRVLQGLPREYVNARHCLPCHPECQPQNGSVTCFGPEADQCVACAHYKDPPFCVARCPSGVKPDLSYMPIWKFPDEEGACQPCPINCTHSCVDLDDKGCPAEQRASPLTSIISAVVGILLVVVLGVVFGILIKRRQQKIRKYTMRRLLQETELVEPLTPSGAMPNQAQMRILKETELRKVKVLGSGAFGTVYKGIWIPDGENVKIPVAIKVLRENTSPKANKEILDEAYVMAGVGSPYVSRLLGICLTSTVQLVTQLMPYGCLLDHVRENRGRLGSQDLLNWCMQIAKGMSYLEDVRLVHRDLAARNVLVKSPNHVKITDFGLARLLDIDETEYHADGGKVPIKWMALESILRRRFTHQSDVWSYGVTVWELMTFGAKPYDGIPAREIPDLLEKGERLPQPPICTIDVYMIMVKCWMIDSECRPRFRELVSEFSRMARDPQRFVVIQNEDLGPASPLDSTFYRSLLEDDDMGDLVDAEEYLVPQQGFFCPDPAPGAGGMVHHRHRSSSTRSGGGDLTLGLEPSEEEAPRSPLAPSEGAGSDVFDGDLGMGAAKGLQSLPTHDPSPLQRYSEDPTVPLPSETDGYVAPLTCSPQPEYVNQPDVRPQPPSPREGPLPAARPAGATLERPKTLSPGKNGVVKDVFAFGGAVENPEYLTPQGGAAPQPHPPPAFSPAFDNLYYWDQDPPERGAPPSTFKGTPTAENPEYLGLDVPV

A word on the viability: it is a read-out of living cells in per cent, often relative to untreated cells. As usually defined, the inhibition is the drop in the measured response relative to a control, in per cent. Consider `O=c1[nH]c(SCc2ccc(F)cc2)nc2c1cnn2-c1ccc(F)cc1`, for which the viability in experiment [1] is 69%; in [3], 69% (inactive); in [4], 70.7% (inactive); in experiment [5], 79.1% (inactive); in [6] (setting [16]), 40.8%; in experiment [6] (setting [17]) it was 79.1%. Further, the viability was 39.8% (inactive) in experiment [12] and 51.5% (inactive) in experiment [13]. In addition, the Her2 level in experiment [2] is 106% (inactive). Besides, the differential viability (reversal) in [6] (H69AR cells + 2 uM doxorubicin) was 38.2% (inactive). Moreover, the figures for the inhibition in experiment [7], in experiment [8] and in [14] were 1.87% (inactive), 12.3% (inactive) and 1.02% (inactive), respectively. The growth inhibition was -5.11% (inactive) in [9] and -7.31% (inactive) in experiment [10]. In addition, in [11], the viability increase is -6.32% (inactive). In [15], the RAM network inhibition was 4.01% (inactive).
Consider `O=C(O)C1CCCN(S(=O)(=O)c2ccc(Cl)s2)C1` (stereo not given), for which the viability in experiment [1] is 91%; in experiment [3], 91% (inactive); in experiment [4] it was 102% (inactive); in experiment [5], 93.1% (inactive); in experiment [6] (setting [16]), 88.6%; in experiment [6] (setting [17]), 93.1%. Moreover, the viability in [12] is 100% (inactive); in experiment [13] it was 102% (inactive). Further, the Her2 level in experiment [2] is 124% (inactive). Also, the differential viability (reversal) in experiment [6] (H69AR cells + 2 uM doxorubicin) was 4.47% (inactive). Also, the inhibition in experiment [7] was -4.8% (inactive); in [8] it was 0.5% (inactive); in experiment [14], 2.21% (inactive). Further, the growth inhibition in experiment [9] is -4.79% (inactive); in [10], 7.83% (inactive). Further, the viability increase in experiment [11] is 0.34% (inactive). Also, in experiment [15], the RAM network inhibition is 0.99% (inactive).
Take `Cn1c(C(=O)NCCCN2CCN(c3ccc(F)cc3)CC2)cc2c(=O)n(C)c3ccccc3c21`: the viability was 81% in experiment [1]; 81% (inactive) in [3]; 65.7% (inactive) in [4]; 84.1% (inactive) in [5]; 79.8% in experiment [6] (setting [16]); 84.1% in [6] (setting [17]). Besides, the viability is 67.8% (inactive) in [12] and 70.1% (inactive) in experiment [13]. Besides, in [2], the Her2 level was 90% (inactive). Further, the differential viability (reversal) in [6] (H69AR cells + 2 uM doxorubicin) was 4.36% (inactive). The inhibition in experiment [7] is -3.07% (inactive); in [8], 0% (inactive); in experiment [14], -0.495% (inactive). In addition, the values for the growth inhibition in experiment [9] and in [10] were -6.23% (inactive) and 7.21% (inactive), respectively. Also, the viability increase in [11] is -5.3% (inactive). Moreover, in experiment [15], the RAM network inhibition is 1.71% (inactive).
Regarding `Cc1cc(C)n(-c2ccc(N3CCOCC3)nn2)n1`, the viability in experiment [1] was 108%; in [3], 108% (inactive); in experiment [4], 98.1% (inactive); in experiment [5], 89.5% (inactive); in [6] (setting [16]), 93.8%; in experiment [6] (setting [17]) it was 89.5%. For the same compound, the viability in [12] was 103% (inactive); in experiment [13] it was 101% (inactive). The Her2 level in [2] is 99% (inactive). Also, the differential viability (reversal) in [6] (H69AR cells + 2 uM doxorubicin) was -4.32% (inactive). The inhibition in experiment [7] is 0% (inactive); in [8], 0% (inactive); in experiment [14], 0.245% (inactive). Further, the growth inhibition in experiment [9] is 1.14% (inactive); in experiment [10] it was 10.2% (inactive). In addition, the viability increase in experiment [11] is -0.17% (inactive). Moreover, in experiment [15], the RAM network inhibition is -0.52% (inactive).
With `O=C(C(Cc1ccccc1)n1cccc1)N1CCCCCC1` (stereo not given), the viability in experiment [1] was 99%; in [3], 99% (inactive); in [4] it was 87.6% (inactive); in [5], 95.6% (inactive); in experiment [6] (setting [16]), 84.4%; in experiment [6] (setting [17]) it was 95.6%. For the same compound, the results for the viability in [12] and in experiment [13] were 95.3% (inactive) and 88% (inactive), respectively. For the same compound, the Her2 level in [2] was 102% (inactive). Further, the differential viability (reversal) in experiment [6] (H69AR cells + 2 uM doxorubicin) is 11.2% (inactive). The results for the inhibition in experiment [7], in [8] and in experiment [14] were -0.13% (inactive), -6.89% (inactive) and 1.68% (inactive), respectively. The growth inhibition in experiment [9] is -11.2% (inactive); in experiment [10], -7.42% (inactive). Besides, in experiment [11], the viability increase was -2.42% (inactive). Moreover, in [15], the RAM network inhibition is 2.67% (inactive).
